Compound activity (PubChem)
Most compounds without a hit are left out; they make up all but 12% or so of the library.
JMJD2A Tudor: JMJD2A Tudor domain (human) inhibition; Potency, µM (titrated, usually from 114 µM), inactives show top-dose activity change, negative = inhibition, usual class: inhibitors; AID 504339; 4.4% of 390,000 active; AlphaScreen JMJD2A-Tudor / H3K4me3 peptide binding; further: on the % scale 0 is the no-effect control and ±100 the full control effect; nearly all actives have a fitted effect of over 50% in size
Target sequence (O75164 whole entry, looked up, the tested form may be a part): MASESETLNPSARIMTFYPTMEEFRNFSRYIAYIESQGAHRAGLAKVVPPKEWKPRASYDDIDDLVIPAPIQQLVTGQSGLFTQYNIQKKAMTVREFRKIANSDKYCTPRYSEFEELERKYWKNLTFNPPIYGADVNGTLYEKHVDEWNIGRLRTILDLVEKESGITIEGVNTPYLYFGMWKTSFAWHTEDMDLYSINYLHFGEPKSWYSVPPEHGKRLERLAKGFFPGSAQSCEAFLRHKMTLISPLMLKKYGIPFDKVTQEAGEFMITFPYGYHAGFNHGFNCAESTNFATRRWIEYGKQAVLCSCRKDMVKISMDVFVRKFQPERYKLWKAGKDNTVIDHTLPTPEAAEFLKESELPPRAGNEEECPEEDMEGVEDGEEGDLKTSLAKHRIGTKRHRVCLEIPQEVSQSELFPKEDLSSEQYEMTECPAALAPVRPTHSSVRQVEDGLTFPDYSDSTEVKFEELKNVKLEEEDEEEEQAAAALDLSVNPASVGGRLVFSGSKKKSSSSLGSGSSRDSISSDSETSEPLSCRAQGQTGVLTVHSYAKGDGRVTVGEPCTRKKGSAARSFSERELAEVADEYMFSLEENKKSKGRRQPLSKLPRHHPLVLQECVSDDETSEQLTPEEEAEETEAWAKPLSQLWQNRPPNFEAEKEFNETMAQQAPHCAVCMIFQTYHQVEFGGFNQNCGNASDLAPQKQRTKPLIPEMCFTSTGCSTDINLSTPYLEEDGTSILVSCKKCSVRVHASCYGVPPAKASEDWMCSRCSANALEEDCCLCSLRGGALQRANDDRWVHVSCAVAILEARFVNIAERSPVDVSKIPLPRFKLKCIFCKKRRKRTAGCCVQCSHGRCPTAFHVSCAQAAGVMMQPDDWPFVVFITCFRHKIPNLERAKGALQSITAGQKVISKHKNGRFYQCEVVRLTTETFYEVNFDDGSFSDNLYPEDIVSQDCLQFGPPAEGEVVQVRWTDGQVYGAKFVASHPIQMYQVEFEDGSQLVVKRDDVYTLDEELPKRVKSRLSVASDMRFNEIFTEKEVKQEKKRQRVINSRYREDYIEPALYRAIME
Sfp inh: blocks B. subtilis Sfp PPTase activity | AID 1490 | 3.5% of 310,000 active | Biochemical Sfp PPTase activity, qHTS | Potency, µM, inactives show largest response in the series, negative = inhibition, actives largely listed as inhibitors;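 further: the enzyme is Sfp with the accession as filed and its product quenches rhodamine fluorescence; 0% = enzyme reaction without inhibitor and -100% = no enzyme wells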
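Fluorescence-quenching assay with 15 nM Sfp, 5 uM rhodamine-CoA and 12.5 uM BHQ-2-labelled ybbR peptide in pH 7.6 Hepes/MgCl2 buffer. Enzyme was pre-incubated with compound for 15 min at room temperature. Rate was taken from the 30-min fluorescence change (525/598 nm).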
BAZ2B block: BAZ2B (human) inhibition. Q9UIF8. AlphaScreen BAZ2B-H3K14Ac peptide displacement. Potency, µM (series often up to 114 µM), inactives show top-dose activity change, negative = inhibition, most hits filed as inhibitors. 4.4% of 360,000 active. AID 504333; further: on the % scale 0 is the no-effect control and ±100 the full control effect; nearly all actives have a fitted effect of over 60% in size
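Protein-peptide AlphaScreen: BAZ2B 50 nM, b-H3K14Ac 50 nM, 1x PBS pH 7.4 + 0.01% Tween-20. Preincubation 30 min RT; cpd 30 min RT (top 110 uM); beads 20 min RT, light-protected.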
HP1b binding inh: HP1-beta chromodomain-methylated histone interaction inhibition; P83916; AlphaScreen HP1-beta / biotin-H3K9me3 peptide binding; Potency, µM (series often up to 114 µM), without a hit: at the highest dose activity change, negative = inhibition, actives largely listed as inhibitors; 0.56% of 390,000 active; AID 540317; further: nearly all actives have a fitted effect of over 70% in size
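Compound inhibition of the preformed complex between 50 nM HP1-beta and 50 nM biotinylated H3K9me3 peptide was read by AlphaScreen. Buffer was PBS pH 7.4 with 0.01% Tween-20. Incubations ran 30 min at room temperature, with 10 ug/mL donor/acceptor beads.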
G9a inh: G9a (human) methyltransferase inhibition. G9a H3K9 monomethylation, AlphaScreen, 2 h. Q96KQ7. 8.8% of 350,000 active. Potency, µM (highest dose often 102 µM), for the others: at the highest dose activity, negative = inhibition, usual class: inhibitors. AID 504332; further: on the % scale 0 is the no-effect control and ±100 the full control effect; nearly all actives have a fitted effect of over 75% in size
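G9a (20 nM) was preincubated 15 min with compound, then reacted 2 h at room temperature with 500 nM biotin-H3K9 peptide and 20 µM SAM. Monomethyl-H3K9 detected by AlphaScreen using anti-H3K9me1 antibody.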
An asterisk follows results filed as active; u = inconclusive; x = no result given; ! = not confirmed by another sample; [ ] = another dose, or the depositor's remark. The call rests on the fitted dose curve; in most records, active means well fitted curve in the direction sought with a large enough effect; inconclusive means small, poorly fitted or top-dose-only effect, or another doubt; inactive means no such curve, though single readings can be large; an effect the other way counts as inactive or inconclusive. Potency means the concentration at half of the fitted maximal effect.

SMILES | JMJD2A Tudor | Sfp inh | BAZ2B block | HP1b binding inh | G9a inh
CCOC(=O)N1CCN(C(=O)c2ccc(Cn3c(=S)[nH]c4ccc(Br)cc4c3=O)cc2)CC1 | -30.3% | 10.5% | -2.3% | 27.5% | 0.6%
Oc1ccc(N2CCN(Cc3ccc(OCCCN4CCCCC4)cc3)CC2)cc1 | 50.1µM* | u | 10µM* | 39.8µM* | 10µM*
CC(=O)OCCC(C)CCC=C(C)C (stereo not given) | x | 12.2% | x | x | x
COc1ccc(-c2cc(C(=O)Nc3sc4c(c3C#N)CCCC4)c3ccccc3n2)cc1 | -29.5% | 8.7% | -10.7% | -10.3% | 15.4%[59 µM]
O=C(CNc1ccc2ccccc2c1)N/N=C/c1ccc([N+](=O)[O-])o1 | -19.4% | 7.3% | -30.5% | 5.0% | 2.51µM*
CCOC(=O)C1CCCN(S(=O)(=O)c2cc(-c3cc(C)no3)ccc2C)C1 (stereo not given) | 0.3% | x | 13.8% | 40.8% | 10.6%[59 µM]
CN(CC(=O)Nc1ccc(Cl)c(Cl)c1)C(=O)CN1C(=O)NC2(CCCC2)C1=O | -20.7% | x | 9.4% | 4.8% | u
Cc1cccc(N2CC(C(=O)Nc3nnc(SCCN4CCOCC4)s3)CC2=O)c1 (stereo not given) | -35.6% | u | 6.9% | 5.1% | u
COC(=O)c1ccc(/C=C2\SC(=S)N(CCCC(=O)NCCCN3CCOCC3)C2=O)cc1 | -33.5% | -3.0% | u | 70.8µM* | u
CCOc1ccc(-c2nc(S(=O)(=O)c3ccccc3)c(NCc3cccnc3)o2)cc1 | u | -7.1% | u | 5.4% | 44.7µM*
CC(=O)Nc1ccc(S(=O)(=O)NCCC(=O)N2CCc3ccccc32)cc1 | -15.4% | -8.2% | -15.7% | 4.1% | u
O=C(CCc1ccccc1)Nc1ccnn1C1CCN(Cc2ncc[nH]2)CC1 | -15.0% | 2.3% | -5.6% | 42.1% | 2.9%[0.0925 µM]
CCN(c1cccc(C)c1)S(=O)(=O)c1c(C)nc2sc(C)cn2c1=O | -13.2% | x | -15.0% | 5.6% | -2.6%[59 µM]
C#CCOCCOCCOCCNc1nc(N2CCN(C(=O)C([C@@H](C)CC)n3cc(C(N)CO)nn3)CC2)nc(N2CCN(C(=O)[C@H](CCC(=O)O)n3cc(C(N)Cc4ccc(O)cc4)nn3)CC2)n1 (stereo not given in full) | x | -7.7% | 39.8µM* | x | -30.1%[12.7 µM]
O=C(N/N=C/C=C/c1ccccc1)c1ccccn1 | -9.0% | -24.4% | u | 50.3% | 32.8%[59 µM]
COc1ccc(/C=C2\SC(=S)N(CC3CCCO3)C2=O)cc1 (stereo not given) | u | -4.2% | 8.91µM* | u | x
O=C1C2CCCN2C(c2cccc(Br)c2)N1c1ccc(F)cc1 (stereo not given) | -6.3% | -20.5% | 8.8% | 39.0% | 70.8µM*
COCCNCC#CCOc1ccc(OC)cc1 | 7.94µM* | -4.9% | 50.1µM* | u | u
CCOC(=O)C1CCN(C(=O)CCC(=O)NCCc2ccc(Cl)cc2)CC1 | -13.6% | 12.0% | 11.7% | -0.2% | x
O=C1CCC[C@@H]2C[C@@]3(C[C@@H]4CCN1[C@H]24)Nc1cc(Cl)c(Cl)cc1NC3=NCc1ccccc1 | u | x | x | -19.0% | x
Cn1c2ccccc2c2cnn(CC(=O)Nc3ccccc3C(F)(F)F)c(=O)c21 | -8.1% | x | -1.9% | 29.5% | -2.2%[59 µM]
Cc1cc(OCc2cc3c(cc2Cl)OCO3)c2c(C)cc(=O)oc2c1 | -12.9% | -4.6% | -4.7% | 40.1% | 2.6%
COc1cc(/C=C/C(=O)OCC(=O)c2c(N)n(C)c(=O)n(C)c2=O)ccc1OCC#N | 0.0% | 15.3% | -2.3% | 37.8% | 5.6%
O=C1NC(=O)/C(=C/c2ccc(-c3ccc(F)cc3O)o2)S1 | x | x | x | x | 21.2µM*
CCN1C[C@@H]2[C@@H]3C(=O)N(Cc4ccccc4)C(=O)[C@@H]3[C@](C)(C(=O)OC)N2C1=NC1CCCCC1 | -16.7% | x | x | 15.5% | x
SMILES | JMJD2A Tudor | Sfp inh | BAZ2B block | HP1b binding inh | G9a inh
CC1=C(SCc2ccccc2)C(=O)c2ccccc2C1=O | 14.1µM* | x | x | u | x
C(=C\c1sc(Nc2ccccc2)n[n+]1-c1ccccc1)/c1ccccc1 | 56.2µM* | x | x | u | x
Cc1nc(COc2ccc(C(=O)Nc3ccccc3N3CCOCC3)cc2)cs1 | -28.6% | 11.9% | -26.2% | 10.2% | -2.3%
CCc1n[nH]c(=S)n1/N=C/c1ccc(-c2ccc(Br)cc2)o1 | -14.7% | x | x | 49.8% | x
CC1(C)CC(=O)C(N=Nc2cc(S(=O)(=O)N3CCOCC3)ccc2Cl)=C(O)C1 | 2.1% | -2.3% | 56.2µM* | 34.2% | 50.1µM*
CCN(c1ccccc1)S(=O)(=O)c1ccc(Oc2ccccc2C(C)=O)nc1 | 11.0% | x | x | 42.5% | x
Cn1cnnc1SCC(=O)Nc1sc2c(c1C(N)=O)CCC2 | 63.1µM* | u | 50.1µM* | u | u
CN(C)CCCN(C(=O)CCOc1ccccc1)c1nc2ccc(F)cc2s1 | -24.1% | -20.7% | x | 16.6% | 28.2µM*
CCOC(=O)c1[nH]c2ccccc2c1NC(=S)Nc1cc(C)ccc1C | u | 39.8µM* | u | -6.1% | 44.7µM*
COc1cc(C(=O)NNC(=O)c2cc(C)[nH]n2)cc(OC)c1OC | u | -13.8% | -35.7% | -25.5% | 12.6µM*
Cn1c(CC(=O)Nc2ccc(Cl)c(Cl)c2)nnc1SCC(=O)N1CCN(c2ccccc2)CC1 | -28.5% | 23.8% | -10.1% | 4.3% | 6.3%
O=C(Nc1ccc(N2CCOCC2)cc1)c1ccccc1SCC(=O)N1CCCC1 | -18.9% | -10.5% | -7.3% | 12.4% | 7.08µM*
COc1ccccc1C(C[N+](=O)[O-])c1c(N)n(C)c(=O)n(C)c1=O (stereo not given) | -14.1% | 6.2% | -25.2% | 64.5% | -38.4%
COc1ccc(CCN2CC(C(=O)NCCc3ccc(C)cc3)CC2=O)cc1OC (stereo not given) | -35.2% | 9.9% | 56.2µM*! | -12.2% | 1.7%[59 µM]
Cc1ccc(S(=O)(=O)N(C)CC(=O)Oc2ccc(-c3nnco3)cc2)cc1 | -9.7% | x | 2.0% | 41.5% | u
O=C(Nc1cccc(NC(=O)c2nccc3ccccc23)c1)c1ccco1 | -30.3% | 0.9% | -22.4% | 1.4% | 44.7µM*
CN1C/C(=C/c2ccncc2)C(=O)/C(=C/c2ccncc2)C1 | 0.0% | 1.5% | -34.9% | 35.7% | 50.1µM*
COC(=O)c1sccc1NC(=O)c1cc(OC)cc(OC)c1 | -8.3% | -23.1% | 4.9% | 36.0% | -41.6%[59 µM]
C/C(CC(=O)NC(C)(C)C)=N\NC(N)=S | u | 35.5µM* | u | u | 3.98µM*
Cc1ccc(C2/C(=C(\O)c3ccc4c(c3)OCCO4)C(=O)C(=O)N2CCCN(C)C)o1 (stereo not given) | x | -9.7% | -33.4% | x | 44.7µM*
Cc1ccc(-n2c(O)c(C=Nc3ccc4c(c3)OCO4)c3ccccc3c2=O)cc1C | -6.7% | 35.5µM* | -4.8% | 36.7% | -25.0%[59 µM]
CCN(CC)CCNS(=O)(=O)c1ccc(OC)c(Br)c1 | 56.2µM* | 6.8% | 8.0% | 28.1% | 3.98µM*
CCCCCCCCCCCCCCCC[N+](C)(C)Cc1ccccc1 | x | 44.7µM* | x | x | -37.7%[12.7 µM]
CCOC(=O)c1cc(CC)sc1NC(=O)c1cc([N+](=O)[O-])ccc1N1CCOCC1 | -23.7%[57.1 µM] | 0.4% | -10.6% | -32.9% | 11.2µM*
CC(C)CN(C(=O)CSc1nnc2ccccn12)c1c(N)n(CC(C)C)c(=O)[nH]c1=O | -6.0% | -1.0% | -2.3% | 9.5% | 44.7µM*
COc1ccc(N2C(=O)CC(Sc3nc(C)cc(C)c3C#N)C2=O)cc1 (stereo not given) | -4.3% | -7.0% | 4.4% | 10.5% | u
NC(=S)N/N=C/c1cc([N+](=O)[O-])ccc1OCCOc1ccccc1 | -8.2% | -11.0% | 6.8% | 36.0% | 21.0%[59 µM]
